Screens (PubChem)
This is a sample that favours compounds with a hit; in the whole collection about 12% have one here.
Lassa entry inh = qHTS for Inhibitors of binding or entry into cells for Lassa Virus | Lassa virus pseudotype entry inhibition, cell reporter | Potency, µM (titrated, usually from 37.9 µM), for inactives: at the top dose activity change, negative = inhibition, actives largely listed as inhibitors | 300,000 tested, 1.2% active; calls by dose curve; tested in HEK293 cells; note: potency is the fitted concentration of half-maximal effect; % is set by controls: 0 for no effect and ±100 for the full control effect; nearly all actives have a fitted effect of over 50% in size
Shiga toxin inh = A qHTS for Small Molecule Inhibitors of Shiga Toxin; Vero cells, Shiga toxin protein synthesis inhibition reporter; inhibition, % at 38.7 µM; 290,000 tested, 9.2% active; AID 2315, 2010; in the data active = inhibition mostly above about 28%, no sharp cut-off; inactive = mostly below about 43%; note: 0% is about no effect
Cycloheximide cs = Cycloheximide Counterscreen for Small Molecule Inhibitors of Shiga Toxin; cell reporter, cycloheximide protein synthesis inhibition counterscreen; max response, %; 300,000 tested, 12% active; AID 2314, 2010; in the data active = max response mostly above about 13%, no sharp cut-off; inactive = mostly below about 14%; note: read at 38.3 µM for the half of the compounds with a filed dose; 0% is about no effect
Marburg entry inh = qHTS for inhibitors of binding or entry into cells for Marburg Virus; Marburg virus pseudotyped entry inhibition, cell reporter; 300,000 tested, 1.8% active; Potency, µM (highest dose often 37.8 µM), for the others: at the highest dose activity change, negative = inhibition, usual class: inhibitors; calls by dose curve; tested in HEK293 cells; note: potency is the fitted concentration of half-maximal effect; % is set by controls: 0 for no effect and ±100 for the full control effect
* hit, by the source's call; u = inconclusive; x = no result shown; [ ] = another dose, or the depositor's remark.

SMILES	Lassa entry inh	Shiga toxin inh	Cycloheximide cs	Marburg entry inh
CC(C)NC(=O)NC(=O)COc1ccc(Br)cc1Br	7.3µM*	75*	130*	6.5µM*
O=C(CCc1ccccc1)Nc1ccc(Cl)cn1	2%	134*	46*	u
COc1ccc(-c2csc(=Nc3ccccc3)n2CCO)cc1	-9%	41*	16*	u
Cc1cc(NC2CCCC2)n2nc(C)c(-c3ccccc3)c2n1	9%[46.1 µM]	38	29*	u
CCC(C)(C)NC(=O)C1CC(=O)N(CCc2ccc(F)cc2)C1 (stereo not drawn)	5%	-16	-2	5%
CC(=O)Nc1ccc(N=NC2C(=O)N(C(N)=S)N=C2C)cc1 (stereo not drawn)	x	40	21*	x
COc1ccc(-c2nc(CS(=O)CC(=O)NC3CCC(C)CC3)c(C)o2)cc1OC (stereo not drawn)	x	60*	33*	x
CCCCCCOC(=O)c1ccc(OC(=O)c2cccnc2)cc1	17%	58*	32*	10%
CCc1ccc(Oc2nc3c(C)cccn3c(=O)c2/C=C(\C#N)c2nc3ccccc3s2)cc1	2%[46.1 µM]	x	x	0%[46.1 µM]
COc1ccccc1NC(=O)C(C)OC(=O)CCC1CCCCC1 (stereo not drawn)	-25%	-6	-2	-9%
Cc1ccc(C)c(Nc2ncnc3nc[nH]c23)c1	x	-15	-7	x
CCOC(=O)c1sc(N2N=C(C)C(N=Nc3cccc(C)c3)C2=O)nc1C (stereo not drawn)	x	39	15	3%
COc1ccc2c(c1)CCc1c(C(=O)N3CC4(C)CC3CC(C)(C)C4)noc1-2 (stereo not drawn)	u	1	0	u
CN(Cc1cccs1)C(=O)c1ccc(S(=O)(=O)NCc2ccco2)cc1	x	26	27*	x
CN(C)S(=O)(=O)c1cccc(NC(=O)CCSc2ccc(Cl)cc2)c1	10µM*	-3	-1	u
Cc1cc(C(=O)N(C)Cc2c(F)cccc2Cl)c2ccccc2n1	13%	-4	-3	-21%[46.1 µM]
CN(C1=C(NC(=O)c2ccc(Cl)cc2)C(=O)c2ccccc2C1=O)c1ccccc1	u	50*	20*	u
Cc1cc(=O)[nH]c(SCc2ccccc2)n1	2%[46.1 µM]	0	2	-3%[46.1 µM]
CC(C)=CCN1CCN(Cc2ccc(C)s2)CC1CCO (stereo not drawn)	u	-2	-3	-9%
CC(C)(C)c1ccc(C(=O)N/C(=C\c2cccs2)C(=O)NCc2ccco2)cc1	-41%	55	33*	-23%
CN(CC1COc2ccccc2O1)c1nc(-c2cccnc2)nc2ccccc12 (stereo not drawn)	u	-12	-6	2.6µM*
COc1ccc(C(=O)NCc2ncccc2C)cc1OC1CCN(C(C)=O)CC1	37%	-11	0	0%
CCC(CC)C(=O)Nc1cc(-c2cn3cccnc3n2)ccc1OC	9%[46.1 µM]	x	x	x
Cc1ccc(Nc2cc(-n3nc(C)cc3C)ncn2)c(C)c1	-4%	24	-2	5%
CCCCN(C)C(=O)c1cc2cc3cc(OC)ccc3nc2o1	x	63*	42*	x
SMILES	Lassa entry inh	Shiga toxin inh	Cycloheximide cs	Marburg entry inh
O=C([C@H](Cc1ccccc1)NS(=O)(=O)c1ccc(Cl)cc1)N1CC[C@@]2(O)CCCC[C@H]2C1	u	-3	-2	-27%
Cc1ccc(N=C(NO)c2nonc2N)cc1	-1%	95*	46*	15%
CCN(CC)C(=O)c1cccc(NC(=O)C2CCN(C(=O)c3cccs3)CC2)c1	2%	x	x	11%
O=C(Nc1cccc(NC(=O)c2ccco2)c1)c1ccc2c(c1)OCO2	3%	22	10	15%
Cc1ccccc1NCc1nc2ccccc2n1C	x	84*	55*	x
COc1ccc(CC(=O)Nc2ccc(-c3cn4ccc(C)cc4n3)cc2)cc1	5%	16	16*	-5%
Cc1ccc(SCn2nnc3ccccc3c2=O)c(C)c1	2%	118*	51*	u
O=C(NCc1cccc(Cl)c1)c1cccc(S(=O)(=O)N2CCCC2)c1	3%	x	x	-4%
O=Nc1ccc(NOC(=O)c2ccccc2Br)cc1	9%	127*	85*	8%
CCOc1ccc(NC(=O)c2ccc(NC(=O)CCS(=O)(=O)c3cccs3)cc2)cc1	-4%[46.1 µM]	x	x	u
Cc1c(C=O)c2ccccc2n1Cc1ccccc1	3%	-1	-1	2%
N/C(=N\OC(=O)CCCOc1ccccc1)c1ccccc1	11%	14	23*	-13%
Cc1nn(C)cc1/C=N/NC(=S)Nc1ccccc1	-12%	175*	71*	7.3µM*
CCOC(=O)N1CCC2(CC1)OC(=O)C(C)=C2C(=O)NCc1ccc(C)cc1	-5%[46.1 µM]	x	x	x
O=C(NCCc1ccccc1)c1cnc2n(c1=O)CCS2	u	111*	34*	9%[46.1 µM]
COc1ccc(C2C=C(c3ccccc3)Nc3nc(NC(=O)/C=C/c4ccc(Cl)cc4)nn32)cc1 (stereo not drawn)	1%[46.1 µM]	x	x	-6%[46.1 µM]
COc1ccccc1C(=O)NC1CC(C)(C)NC(C)(C)C1	18%[46.1 µM]	-9	-1	-4%[46.1 µM]
Cc1csc(NC(=O)CSCC(=O)Nc2ccccc2)n1	-2%	-4	-2	u
Cn1c(=O)n(CCN2CCOCC2)c(=O)c2c1nc1n2CCN1c1ccccc1	x	x	x	0%
O=C(O)CC/C(=N/NC(=O)CNC(=O)c1ccc2c(c1)OCCO2)c1ccccc1	-6%[46.1 µM]	-6	-7	4%[46.1 µM]
Cc1cc(Cl)ccc1NC(=O)C1COc2ccccc2O1 (stereo not drawn)	x	87*	37*	x
COc1ccc(OCc2cc(C(=O)N3CCCC(CO)C3)no2)c2ccccc12 (stereo not drawn)	-12%	84*	44*	-13%
CCC(C(=O)NCCCN1CCCCCC1)n1nc(C)c2sc3ccccc3c2c1=O (stereo not drawn)	x	-10	-4	x
COc1cc(SC)ccc1C(=O)N(C)Cc1ccccc1	-9%	28	22*	11%
CC(C)(C)N1C(=O)c2ccc(C(=O)Nc3ccc(-c4nc5ccccc5[nH]4)cc3)cc2C1=O	10%	47*	29*	u
SMILES	Lassa entry inh	Shiga toxin inh	Cycloheximide cs	Marburg entry inh
Cc1ccc(CNC(=O)CC(C)CC2=NS(=O)(=O)c3ccccc3N2)cc1 (stereo not drawn)	3%[46.1 µM]	x	x	x
COc1ccc(CC(=O)Nc2ccc(-c3nnc(-c4ccccc4)o3)cc2)cc1OC	25%[14.3 µM]	10	15*	20%
CCN(CC)c1ccc(/C=C/c2ccc3ccc(OC)cc3[n+]2CC)cc1	x	-5	6	x
CC(C)OC(=O)CC12CN3CC(CC(=O)OC(C)C)(CN(C1)C(=O)c1ccccc1C3=O)C2=O	-9%	-11	-4	-3%
Clc1nnc(NN=C2CCCC2)c2ccccc12	20%	4	-1	u
O=C(Nc1ccc(NC(=O)C2CC2)nc1)c1ccccc1F	-5%	79*	24*	4%[46.1 µM]
CN1N=C2c3ccccc3CCC2C1c1ccc(F)cc1 (stereo not drawn)	u	87*	76*	u
COc1ccccc1C(=O)N/C(=C\c1cn(S(=O)(=O)N(C)C)c2ccccc12)C(=O)NCCN1CCOCC1	x	-3	7	x
CCOc1ccc(CN(C)CC(=O)NCc2ccc(F)cc2)cc1	x	-11	4	x
N/C(=N\OC(=O)C1CC1)c1ccc([N+](=O)[O-])s1	-8%	13	10	6%
O=C1CS/C(=N/N=C/c2ccccc2OS(=O)(=O)c2ccccc2)N1	2%	-8	3	-7%
